Assay results from PubChem BioAssay (NCI).
Compounds without any hit were thinned out: in the full panel of roughly 83,000, 20% have a hit.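 Treatment: one concentration, 48 hours, 96-well format. Scoring: percent growth, with anything below 10 considered active.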 Values without a mark were called inactive. The source made the active and inactive calls.

Tests used:
Assay in all cases: NCI-60 one-dose screen, 48 h (100 = growth as untreated, 0 = no growth, -100 = all killed)
Conditions in all cases: 10 µM unless noted
SR leukemia = tested on: SR leukemia
RPMI-8226 leukemia = tested on: RPMI-8226 leukemia
OVCAR-8 ovarian = tested on: OVCAR-8 ovarian
OVCAR-5 ovarian = tested on: OVCAR-5 ovarian
OVCAR-4 ovarian = tested on: OVCAR-4 ovarian
SK-OV-3 ovarian = tested on: SK-OV-3 ovarian
IGROV1 ovarian = tested on: IGROV1 ovarian
OVCAR-3 ovarian = tested on: OVCAR-3 ovarian
HS 578T breast = tested on: HS 578T breast
NCI/ADR-RES ovarian = tested on: NCI/ADR-RES ovarian
T-47D breast = tested on: T-47D breast
BT-549 breast = tested on: BT-549 breast
MDA-MB-435 melanoma = tested on: MDA-MB-435 melanoma
SW-620 colon = tested on: SW-620 colon
MCF7 breast = tested on: MCF7 breast
HCT-116 colon = tested on: HCT-116 colon
HCC-2998 colon = tested on: HCC-2998 colon
KM12 colon = tested on: KM12 colon

SMILES	growth (SR leukemia)	growth (RPMI-8226 leukemia)	growth (OVCAR-8 ovarian)	growth (OVCAR-5 ovarian)	growth (OVCAR-4 ovarian)	growth (SK-OV-3 ovarian)	growth (IGROV1 ovarian)	growth (OVCAR-3 ovarian)	growth (HS 578T breast)	growth (NCI/ADR-RES ovarian)	growth (T-47D breast)	growth (BT-549 breast)	growth (MDA-MB-435 melanoma)	growth (SW-620 colon)	growth (MCF7 breast)	growth (HCT-116 colon)	growth (HCC-2998 colon)	growth (KM12 colon)
CC(C)(CC(=O)O)CC(=O)O	99.3%	104%	121%	99.5%	108%	120%	111%	105%	111%	99.9%	119%	98.6%	99.7%	103%	103%	103%	99.8%	100%
COc1ccc(C)cc1NC(=O)SC(C)C	95.3% [100 µM]	99% [100 µM]	105% [100 µM]	102% [100 µM]	96.7% [100 µM]	111% [100 µM]	102% [100 µM]	116% [100 µM]	102% [100 µM]	103% [100 µM]	89.7% [100 µM]	101% [100 µM]	101% [100 µM]	99.8% [100 µM]	87% [100 µM]	104% [100 µM]	98.5% [100 µM]	101% [100 µM]
CC(C)c1ccc(C(=O)OCCCl)cc1	106%	221%	94%	96.5%	104%	101%	109%	123%	94.7%	102%	91.1%	100%	95.9%	106%	92.6%	82.4%	98.9%	115%
CCOc1ccc(C(=O)NCC(C)C)cc1	102%	105%	105%	105%	97.2%	99.7%	110%	109%	107%	111%	89.1%	98.3%	96.8%	91.7%	93.5%	101%	114%	101%
Cc1ccc(NCN2C(=O)c3ccccc3C2=O)c(C)n1	119%	105%	99.6%	111%	119%	113%	112%	130%	110%	106%	119%	108%	105%	108%	112%	101%	106%	99.5%
COC1OC(C(COC(C)=O)OC(C)=O)C(OC(C)=O)C(OC(C)=O)C1OC(C)=O (centres undefined)	87.3%	98.7%	103%	89.7%	107%	110%	104%	118%	129%	105%	103%	106%	114%	104%	96%	106%	115%	117%
C#CCSc1nnnn1-c1ccccc1	86.9%	72.4%	80.9%	92%	92.6%	104%	92.8%	79.1%	102%	86.7%	39.6%	76.8%	85.3%	53.2%	69.3%	71.6%	104%	77.6%
CC(O)C(F)(F)C(F)(F)C(F)(F)F (centres undefined)	97.6%	128%	110%	98.7%	103%	118%	114%	121%	105%	110%	110%	107%	110%	101%	101%	100%	111%	114%
Cc1ccc(NC(=S)N2CCOCC2)cc1C	108%	102%	104%	102%	102%	97.9%	103%	104%	94.7%	110%	92.1%	102%	83.2%	109%	104%	89.5%	109%	101%
Cn1/c(=N\N=C\c2ccccc2OCCO)sc2ccccc21	89%	81%	100%	104%	106%	104%	70.2%	95.2%	99.8%	109%	79.3%	102%	107%	109%	76.9%	98.8%	110%	92.2%
CC1CN(CCO)CC(C)O1 (centres undefined)	103%	111%	107%	93.1%	99.7%	96.9%	103%	106%	74.4%	106%	93%	108%	102%	102%	109%	112%	119%	101%
Cc1c(-c2ccc(C3CCCCC3)cc2)nc2ccc(F)cc2c1C(=O)O	7.53% (active)	56.1%	37.6%	76.7%	84.2%	58.2%	29.7%	41%	75.3%	45.7%	66.1%	65.2%	34.5%	30.6%	27%	24.8%	49.9%	32%
CCCCOC(=O)c1ccccc1O	154%	16.5%	107%	101%	105%	110%	118%	124%	103%	110%	107%	109%	97.5%	101%	98%	109%	122%	106%
CC(=O)OC(C)c1cccc(C#N)c1 (centres undefined)	104%	102%	103%	104%	109%	93.8%	115%	111%	106%	106%	99.1%	109%	113%	98.2%	101%	100%	107%	104%
CCCCCCCCCc1ccc(OC(C)=O)cc1	102%	91.8%	101%	105%	107%	119%	111%	108%	96.3%	119%	108%	112%	109%	102%	102%	110%	113%	106%
Clc1ccc(-c2noc(/C=C\c3ccccc3)n2)cc1	97.8%	110%	98.7%	99.6%	102%	95.1%	96.3%	102%	119%	108%	89%	102%	92.7%	110%	74.4%	102%	95.2%	100%
O=C(Nc1ccccc1)c1ccco1	100%	105%	101%	110%	100%	103%	105%	114%	103%	107%	103%	98.1%	109%	104%	95.5%	92.3%	84%	117%
Cc1ccc(C(C)C)c(OCC(=O)O)c1	109%	107%	101%	98.7%	112%	108%	109%	113%	101%	111%	117%	112%	108%	96%	100%	105%	106%	108%
